A selection: hits, their analogues and other compounds. The true share with any hit is near 10%.
hNpr1 antagonist: Natriuretic polypeptide receptor (hNpr1) antagonism - Primary qHTS. Atrial natriuretic peptide receptor 1 (Homo sapiens), P16066. HEK293 hNpr1 GloSensor cGMP, ANP-stimulated luminescence. Potency, µM (series often up to 46.3 µM), inactives show top-dose activity change, negative = inhibition, usual class: inhibitors. 1.6% of 76,000 active; calls by dose curve; also: nearly all actives have a fitted effect of over 60% in size
Target sequence (P16066 whole entry, looked up): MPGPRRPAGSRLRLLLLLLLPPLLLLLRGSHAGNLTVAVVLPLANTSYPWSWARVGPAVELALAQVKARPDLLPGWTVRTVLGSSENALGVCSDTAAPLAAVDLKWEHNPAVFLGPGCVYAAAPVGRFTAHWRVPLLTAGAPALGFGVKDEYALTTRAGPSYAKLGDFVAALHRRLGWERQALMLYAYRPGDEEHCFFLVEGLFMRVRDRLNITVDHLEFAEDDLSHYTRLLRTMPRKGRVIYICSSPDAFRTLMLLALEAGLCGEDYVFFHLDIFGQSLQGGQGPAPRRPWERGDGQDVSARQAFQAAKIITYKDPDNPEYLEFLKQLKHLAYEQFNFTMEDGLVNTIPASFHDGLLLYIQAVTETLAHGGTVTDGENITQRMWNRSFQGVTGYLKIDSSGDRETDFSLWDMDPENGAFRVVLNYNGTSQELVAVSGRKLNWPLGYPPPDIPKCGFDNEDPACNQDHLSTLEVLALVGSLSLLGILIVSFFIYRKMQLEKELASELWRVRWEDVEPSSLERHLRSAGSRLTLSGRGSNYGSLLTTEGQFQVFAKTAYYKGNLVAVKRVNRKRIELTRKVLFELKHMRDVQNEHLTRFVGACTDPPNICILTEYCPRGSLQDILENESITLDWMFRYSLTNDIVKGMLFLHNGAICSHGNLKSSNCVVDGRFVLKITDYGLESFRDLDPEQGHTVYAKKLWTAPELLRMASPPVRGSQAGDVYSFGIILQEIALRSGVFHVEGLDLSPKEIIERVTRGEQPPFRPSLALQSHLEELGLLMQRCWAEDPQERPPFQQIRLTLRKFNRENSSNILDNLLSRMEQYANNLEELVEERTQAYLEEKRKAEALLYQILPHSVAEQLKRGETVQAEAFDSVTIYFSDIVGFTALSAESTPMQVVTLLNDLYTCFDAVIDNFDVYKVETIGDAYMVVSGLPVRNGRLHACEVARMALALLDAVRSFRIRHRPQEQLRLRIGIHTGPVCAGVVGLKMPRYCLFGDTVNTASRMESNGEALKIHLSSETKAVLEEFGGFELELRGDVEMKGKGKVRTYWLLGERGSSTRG
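Compound pre-incubated 30 min at room temperature on GloSensor-loaded HEK293 cells stably carrying hNpr1 and the pGS-40F cGMP biosensor. Stimulation uses hNppA at 0.1 nM final; luminescence is taken at baseline and 20 min post-agonist.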
HEK cytotox: Cytotoxic Profiling in HEK 293 Cell Line of Diverse Libraries Using Quantitative High-Throughput Screening; HEK 293 viability, ATP luminescence (CellTiter-Glo), 48-72 h; Potency, µM (series often up to 115 µM), for inactives: at the top dose activity change, negative = cytotoxicity, hits mostly inhibitors; 6.6% of 94,000 active; AID 1345083, 2018; also: nearly all actives have a fitted effect of over 60% in size
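Read-out: CellTiter-Glo ATP luminescence. Cells: HEK 293, 250 cells/well. Exposure: 48 or 72 hr, 37 degree Celsius.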
GPT2 inhibitor: Primary qHTS assay for inhibitors of Glutamate pyruvate transaminase 2 (GPT2). Alanine aminotransferase 2 (Homo sapiens), Q8TD30. Recombinant GPT2, coupled pyruvate oxidase/HRP Amplex Red fluorescence. Potency, µM (highest dose often 57.7 µM), for the others: top-dose activity change, negative = inhibition, most hits filed as inhibitors. 0.25% of 100,000 active; also: nearly all actives have a fitted effect of over 60% in size
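Fluorescence of coupled pyruvate oxidase/HRP/Amplex Red system (50uM Amplex, 30 min, dark) reports pyruvate formed by GPT2. Enzyme reaction: 10ng/uL GPT2, 2mM L-alanine, 250uM a-KG, 30 min room temperature, pH 7.5; 50uM AOA control.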
3T3 cytotox: Cytotoxic Profiling in NIH 3T3 Cell Line of Diverse Libraries Using Quantitative High-Throughput Screening. NIH 3T3 viability, CellTiter-Glo ATP luminescence, 48-72 h. Potency, µM (titrated, usually from 96.7 µM), inactives show at the highest dose activity change, negative = cytotoxicity, usual class: inhibitors. 4.3% of 94,000 active. AID 1345082, 2018; also: nearly all actives have a fitted effect of over 55% in size
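Cytotoxicity is measured as loss of cellular ATP: NIH 3T3 cells (400/well) are exposed to compound for 48 or 72 hr at 37 °C, then CellTiter-Glo luminescence is imaged after 10 min at room temperature.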
FLuc inh: Firefly luciferase inhibition profiling of diverse chemical library using quantitative high-throughput screening | Luciferin 4-monooxygenase (Photinus pyralis), P08659 | purified P. pyralis luciferase, luminescence, biochemical | Potency, µM (highest dose often 115 µM), most hits filed as inhibitors | 2.5% of 76,000 active | AID 1347043, 2019; also: nearly all actives have a fitted effect of over 65% in size
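Inhibitors were tested against purified firefly luciferase in a biochemical, low-substrate format (both substrates at 10uM) and luminescence measured with a CCD imager.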
Active calls of the source: *; i = inactive; ? = inconclusive; . = not tested or not shown; ! = a repeat was not active; [ ] = remark or other dose. Unless noted, calls follow the shape of the dose curve; as a rule, active = well fitted curve in the direction sought with a large enough effect; inconclusive = small, poorly fitted or top-dose-only effect, or another doubt; inactive = no such curve, though single readings can be large; an effect the other way counts as inactive or inconclusive. % is scaled to controls: 0 for no effect and ±100 for the full control effect; potency is read from the fitted curve at half-maximal effect.

SMILES	hNpr1 antagonist	HEK cytotox	GPT2 inhibitor	3T3 cytotox	FLuc inh
Cc1cc(C(=O)NC2CC(C)(C)Cc3nc(C(C)(C)C)ncc32)n[nH]1 (centres undefined)	2.7%	-27.0%	0.8%	-19.8%	i
O=C(NCc1cccnc1)c1ccc(N2CC3CC(C2)[C@H]2CCCC(=O)N2C3)nc1 (some centres undefined)	-2.8%	10.0%	3.7%	5.01µM*	i
CC1(C)[C@H]2CC[C@@H](CNC(=O)c3cncc(Br)c3)[C@@H]1C2	5.3%	79.4µM*	i	?	i
COCc1cc(C[C@@H]2CC[C@H](O)[C@@H](CNCc3ccc(F)cc3)O2)no1	-5.3%[70.6 µM]	-6.5%[172 µM]	-9.7%[88.5 µM]	-10.2%[138 µM]	i
CCn1c2c(c(=O)n1Cc1ccccc1)CCN(C(=O)COc1ccccc1)C2	2.1%[70.6 µM]	5.0%[172 µM]	-1.2%[88.5 µM]	50.1µM*	i
C[C@H]1CCCN1C(=O)c1nnc(COc2ccc3cccnc3c2)n1-c1cccnc1	4.7%[70.6 µM]	-16.2%[172 µM]	-4.2%[88.5 µM]	?	i
O=C(NCc1ccncc1)c1cc(C2CC2)nc2onc(C3CCCN3)c12 (centres undefined)	.	-13.8%	?	?	.
CC(C)c1nc2c(c(-c3ccc(O)cc3)n1)CCN(C(=O)Cc1cccc(Cl)c1)CC2	.	?	i	?	.
O=C(C1CCc2nnc(C3CCN([S+](=O)([O-])c4ccccc4Cl)CC3)n21)N1CCOCC1 (centres undefined)	.	-24.2%	i	-26.0%	.
Cn1ncc2c(C(=O)NCc3cccc(Cl)c3)cc(-c3ccccc3)nc21	.	-20.5%	i	-24.7%	.
Cc1nc(C)c(C(=O)N2CCC(Oc3ccc(-c4noc(C5CC5)n4)cc3)C2)s1 (centres undefined)	?	20µM*	i	?	i
CC(C)Cn1c(=O)c(C(=O)NCC2CC2)nc2cccnc21	.	?	-6.5%[88.5 µM]	?	.
COc1ccccc1C(=O)N1CC(Oc2cccc(-c3nc(-c4ccccc4)no3)c2)C1	-9.8%	44.7µM*	i	31.6µM*	7.94µM*
CCCC(=O)N1CCCN(c2ccnc3ccnn23)CC1	.	-12.7%[172 µM]	-6.2%[88.5 µM]	-35.6%[138 µM]	.
COc1cccc(C(=O)NC2CCCN(Cc3ccc(-c4cccc(OC)c4)cc3)C2)c1 (centres undefined)	.	31.6µM*	i	25.1µM*	.
C=CC(=O)Nc1cccc(Nc2nc(Nc3ccc(OCCOC)cc3)ncc2F)c1	.	.	i	.	.
CC(C)CCN1CCCC2(C1)C(=NC1CCCC1)NC(=O)N2c1cccnc1 (centres undefined)	.	?	i	7.08µM*	.
NC(=O)c1cccc(-c2n[nH]c3c2CC(=O)N(Cc2ccccc2)C3)c1	-1.1%[70.6 µM]	-1.2%[172 µM]	4.8%[88.5 µM]	?	i
CN(C)c1ccc(-n2c(=O)c(C(=O)NCC(F)F)nc3cccnc32)cc1	.	i	i	-24.3%	.
COc1ccc(-c2nn(-c3ccccc3C)c(OC(C)=O)c2-c2ccc(NC(C)=O)cc2)cc1OC	-3.1%	?	i	-21.0%	i
CCOc1cccc(CN2CCCC23Cc2ccccc2CNC3=O)c1 (centres undefined)	.	79.4µM*!	i	?	.
FC(F)(F)c1ccc2nc([C@H]3CCN(Cc4ccc(Cl)cc4)C3)[nH]c2c1	?	22.4µM*	1.8%[88.5 µM]	?	?
Cn1cc(CN2CCOC[C@H]2c2ncc(-c3ccc(F)cc3F)[nH]2)c2ccccc21	-27.0%[70.6 µM]	50.1µM*	-15.6%[88.5 µM]	50.1µM*	i
Fc1cccc(NC2CCCN(Cc3cccn3-c3nccs3)C2)c1 (centres undefined)	-4.5%	44.7µM*	i	?	i
CC(Oc1ccccc1)C(=O)N1CC(Oc2cccc(-c3nc(-c4ccccc4)no3)c2)C1 (centres undefined)	-27.4%	31.6µM*	3.9%	28.2µM*	?
SMILES	hNpr1 antagonist	HEK cytotox	GPT2 inhibitor	3T3 cytotox	FLuc inh
Cc1cccc(C(=O)NC2CCN(c3cc(-c4cccs4)[nH]n3)C2)c1 (centres undefined)	-16.5%	?	?	?	i
Cc1nn(C)c2nc(NCCCOC3CCCC3)sc12	?	31.6µM*	-7.3%	?	35.5µM*
Cc1cccc(-c2ccccc2C=O)c1	.	-9.7%[230 µM]	3.4%[88.5 µM]	3.4%[174 µM]	.
COc1ccc(-c2cc(C(=O)NCc3cccc(OC)c3)c3cnn(C)c3n2)cc1	.	?	-4.4%	?	.
O=C(C1CCCN1c1nccc(Nc2ccccc2F)n1)N1CCC(Cc2ccccc2)CC1 (centres undefined)	.	28.2µM*	i	39.8µM*	.
Cc1ccccc1Cn1cc(-c2ccncc2)cc1C(=O)NC(C)c1ccccn1 (centres undefined)	2.5%	?	i	?	i
COc1ccc(NC(=O)[C@@H]2C[C@@H](c3ccc(F)cc3)N(CCOc3ccccc3)C2)cc1	?	?	-25.0%[88.5 µM]	?	i
Cc1cc(C)c(CNC(=O)c2cc(-c3ccccc3C)cc3c2OCCN3C)c(=O)[nH]1	-30.0%[70.6 µM]	89.1µM*	-9.4%[88.5 µM]	44.7µM*	i
O=C1NCCCCCCN(Cc2ccc(C(F)(F)F)cc2)[C@H]2CCC[C@@H]12	-22.6%	39.8µM*	1.6%	?	i
CC(=O)Nc1ccc(CN2CC3CCC(C2)N3c2ccc(C(F)(F)F)cc2)cc1	?	22.4µM*	2.2%	?	i
CC(C)NC(=O)c1nc2sccn2c1-c1ccc(C(F)(F)F)cc1	.	?	-5.5%[88.5 µM]	?	.
COc1ccc(-c2cc(N3CCC(NC(=O)c4ccc(C)c(C)c4)C3)n[nH]2)cc1 (centres undefined)	4.1%	50.1µM*	?	?	i
CNC(=O)c1cc2cc(-c3c(C)noc3C)nc(-c3cccc(CO)c3)c2o1	0.2%[70.6 µM]	?	-0.2%[88.5 µM]	?	i
COc1ccccc1Nc1ccnc(N2CCC[C@H]2C(=O)NC2CCCCC2)n1	.	?	1.5%	?	.
CC(=O)NCC(=O)N1CCCC(n2cc(-c3nc(-c4ccccc4)no3)nn2)C1 (centres undefined)	-9.6%	-22.7%	-11.5%	-18.3%	35.5µM*
CNC(=O)CCn1ncc2cc(OCc3ccccc3-c3cc(F)ccc3C)ccc21	-27.3%[70.6 µM]	63.1µM*	3.6%[88.5 µM]	79.4µM*	?
O=C(Nc1cccc(F)c1)C1CCCN(Cc2cccc(-c3ccc(F)cc3F)c2)C1 (centres undefined)	.	20µM*	-1.7%	44.7µM*	.
Cc1nn(-c2ccccc2)c2c1C(C)N(CC1CN(C(=O)c3ccc(Cl)nc3)C1)C2=O (centres undefined)	.	-5.4%	.	?	.
Cc1cc(C)cc(NC(=O)C2CCN(C(=O)c3ncn4c3COC(c3ccc(F)cc3)C4)CC2)c1 (centres undefined)	-2.8%	4.6%	-13.3%	1.1%	?
